dFosB activator – activators of mouse delta FosB homodimer; activation, % at 25 µM; hit rate 0.99% among 340,000; P13346; purified delta FosB, TAMRA-CDK5 oligo fluorescence polarization; percent of positive-control signal above neutral wells;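 active = mean activation above about 17%, with every replicate also reaching it, limit read from the data, passing the limit was not always enough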
esBAF inh – SWI/SNF esBAF complex inhibition; mouse ES cells, Bmi1-luciferase knock-in reporter, 24 h; 100% = twice the neutral-well signal; reporter increase, % at 12.5 µM; hit rate 2% among 350,000; AID 602393; in the data active = activation above about 40%;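 note: a rise in the Bmi1 reporter signal indicates esBAF inhibition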
SMARCA2 act – SMARCA2 function activation, primary screen | MG213 cells, MMTV-luciferase reporter, dexamethasone, overnight | activation, % at 9.1 µM | hit rate 1% among 370,000; in the data active = activation above about 7.8%
CDK5 inh – CDK5/p35 (human) kinase inhibition; hit rate 0.01% among 330,000; AID 488839; inhibition, % at 10 µM; Recombinant CDK5/p35, ADP-Glo luminescence, 60 min;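 active = highest replicate inhibition of at least 50% and at least 75% of replicates reaching 50%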
Rtt109 Vps75 – blocks Candida albicans Rtt109/Vps75 acetyltransferase activity. inhibition, % at 34.9 µM. AID 540336. hit rate 0.16% among 330,000. Q5AAJ8. purified Rtt109/Vps75, ThioGlo CoA-SH fluorescence, 4 h;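 active = inhibition of at least 50% in every replicate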
Target sequence (Q5AAJ8 whole entry, looked up): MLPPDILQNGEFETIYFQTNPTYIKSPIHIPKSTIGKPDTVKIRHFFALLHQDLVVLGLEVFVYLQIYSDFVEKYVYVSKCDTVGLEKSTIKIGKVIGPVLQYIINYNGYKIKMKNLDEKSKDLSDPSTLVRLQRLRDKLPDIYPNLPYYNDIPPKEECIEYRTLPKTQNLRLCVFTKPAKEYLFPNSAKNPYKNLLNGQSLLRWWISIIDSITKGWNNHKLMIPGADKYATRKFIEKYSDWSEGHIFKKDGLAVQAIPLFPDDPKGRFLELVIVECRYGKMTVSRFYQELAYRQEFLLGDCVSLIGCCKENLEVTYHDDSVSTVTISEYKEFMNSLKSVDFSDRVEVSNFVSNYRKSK
DYRK1A inh – Dyrk1A (rat) kinase inhibition | ADP-Glo luminescence, NFATc1 peptide | hit rate 0.43% among 310,000 | Q63470 | inhibition, % at 12.5 µM; in the data active = inhibition above about 50%
SMARCA2 act conf – confirmation of SMARCA2 (BRM) function activators | shares compounds with SMARCA2 act | AID 652260 | hit rate 30% among 3,500 | MG213 cells, MMTV-luciferase with dexamethasone, luminescence, overnight; MG213 cells expressing E1A, Rb sequestered; DMSO wells 0%, reference activator 100% | activation, % at 9.1 µM;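 active = activation above its plate's cutoff, the mean activation of tested wells plus 3 SD, cut at about 7.9% in these data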
GAL4-VP16 Luc – GAL4-VP16 reporter activation counter-screen. HEK293 GAL4-VP16 pG5luc reporter, luciferase luminescence; scaled: DMSO wells 0%, SAHA wells 100%. shares compounds with SMARCA2 act. activation, % at 9.1 µM. hit rate 41% among 3,500;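 active = activation above the solvent-only control well mean plus 3 SD, averaged across control plates, cut at about 5.2% in these data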
Large screens that a line does not name were inactive (follow-up assays come after a bar, where shown). Hits are enriched below; roughly 3.2% of the tested compounds scored in any of these assays.

Cc1cc(/C(N)=N/OC(=O)c2ccc(Cl)cc2)no1	none
COc1ccc2nc(NC(=O)Nc3ccccc3OC)sc2c1	SMARCA2 act 12.2 (no result: esBAF inh) | SMARCA2 act conf inactive | GAL4-VP16 Luc 10.4
Cc1ccc(-n2c(C)cc(C=C(C#N)C#N)c2C)cc1	SMARCA2 act 12 | SMARCA2 act conf inactive | GAL4-VP16 Luc inactive
CCNC(=O)C[C@@H]1C=C[C@@H](NC(=O)C2CCC2)[C@H](CO)O1	none (no result: dFosB activator, SMARCA2 act, CDK5 inh, Rtt109 Vps75, DYRK1A inh)
CCN(CC)C(=S)SSC(=S)N(CC)CC	SMARCA2 act 9.2, Rtt109 Vps75 150 | SMARCA2 act conf inactive | GAL4-VP16 Luc 7.0
COc1ccc(NC(=O)COC(=O)c2ccc3c(c2)OCCO3)cc1	none (no result: dFosB activator, CDK5 inh, Rtt109 Vps75, DYRK1A inh)
O=C(NCC(c1ccc(F)cc1)N1CCOCC1)c1ccc(C(=O)c2ccccc2)cc1 (configuration not stated)	none (no result: esBAF inh)
O=C(Nc1ccccc1Cl)c1cc(C2CCCN(C(=O)CCc3ccccc3)C2)on1 (configuration not stated)	none (no result: dFosB activator, CDK5 inh, Rtt109 Vps75, DYRK1A inh)
O=C(NC1CCN(Cc2ccccc2)CC1)c1cccc(OC(F)F)c1	SMARCA2 act 10 | SMARCA2 act conf inactive | GAL4-VP16 Luc inactive
COc1ccc(-c2csc(NC(=O)c3cccc(N4C(=O)CCC4=O)c3)n2)cc1C	none
Cc1ccc(S(=O)(=O)N[C@@H]2CC[C@H](CCn3cc(-c4ccccc4F)nn3)O[C@@H]2CO)cc1	none (no result: dFosB activator, SMARCA2 act, CDK5 inh, Rtt109 Vps75, DYRK1A inh)
COc1ccc2nc(C)cc(Nc3ccc(N4CCN(C)CC4)cc3)c2c1	dFosB activator 76.6, SMARCA2 act 74.3 | SMARCA2 act conf 133.4 | GAL4-VP16 Luc inactive
Cc1ccc(NC(=S)N2CCC(c3ccccc3)C2)c(Cl)c1 (configuration not stated)	SMARCA2 act 8.8 (no result: esBAF inh) | SMARCA2 act conf inactive | GAL4-VP16 Luc 9.3
COC(=O)Nc1ccc(OCc2ccccc2)cc1	esBAF inh inconclusive, SMARCA2 act 14 | SMARCA2 act conf 18 | GAL4-VP16 Luc inactive
Cc1cccc(C(=O)Nc2ccc3c(c2)ncn3C)c1	SMARCA2 act 11.6 | SMARCA2 act conf 8.3 | GAL4-VP16 Luc 18.7
Cc1ccc(/C=C/c2nc3ccccc3c(=O)[nH]2)cc1	SMARCA2 act 8.7 | SMARCA2 act conf 9.6 | GAL4-VP16 Luc 5.8
N/C(=N\OS(=O)(=O)c1ccc(Br)cc1)c1ccncc1	none
C[C@@H]1CN([C@@H](C)CO)C(=O)c2cccc(NC(=O)Nc3ccc(F)cc3)c2O[C@H]1CN(C)C(=O)NC1CCCCC1	none (no result: dFosB activator, SMARCA2 act, CDK5 inh, Rtt109 Vps75, DYRK1A inh)
CC1Cc2ccccc2N1S(=O)(=O)c1cccc(C(=O)c2nccn2C)c1 (configuration not stated)	SMARCA2 act 8.6 (no result: DYRK1A inh) | SMARCA2 act conf inactive | GAL4-VP16 Luc inactive
CNC[C@@H]1Oc2ncc(-c3ccc(C)cc3)cc2C(=O)N([C@@H](C)CO)C[C@@H]1C	none (no result: dFosB activator, SMARCA2 act, CDK5 inh, Rtt109 Vps75, DYRK1A inh)
COc1ccc(C2CC(=O)c3ccccc3O2)cc1 (configuration not stated)	esBAF inh 61, SMARCA2 act 8.6 | SMARCA2 act conf inactive | GAL4-VP16 Luc inactive
Cc1ccccc1S(=O)(=O)N1CC[C@@H]2[C@@H](CO)Nc3ccc(-c4cccc(F)c4)cc3[C@@H]21	none (no result: dFosB activator, SMARCA2 act, CDK5 inh, Rtt109 Vps75, DYRK1A inh)
Nc1cccc(Nc2ncnc3ccccc23)c1	none
Cn1c(N)c(C(=O)Nc2ccc3ccccc3c2)sc1=S	SMARCA2 act 10 | SMARCA2 act conf inactive | GAL4-VP16 Luc 12
COc1cccc(C(=O)Nc2ccc3c(c2)OC[C@H](C)N(C(C)=O)C[C@H](C)[C@@H](OC)CN(C)C3=O)c1	none (no result: dFosB activator, SMARCA2 act, CDK5 inh, Rtt109 Vps75, DYRK1A inh)
O=C1CCC(C(=O)N2CCCCCC2)CN1Cc1cccc(C(F)(F)F)c1 (configuration not stated)	SMARCA2 act 9.2 | SMARCA2 act conf inactive | GAL4-VP16 Luc inactive
C[C@@H]1CN([C@@H](C)CO)C(=O)Cc2cc(NC(=O)Nc3ccccc3)ccc2O[C@@H]1CN(C)C(=O)Nc1cccc2ccccc12	none (no result: dFosB activator, SMARCA2 act, CDK5 inh, Rtt109 Vps75, DYRK1A inh)
C[C@@H]1CN([C@@H](C)CO)C(=O)c2cc(NC(=O)CCC(F)(F)F)ccc2O[C@H]1CN(C)C(=O)Nc1ccccc1	none (no result: dFosB activator, SMARCA2 act, CDK5 inh, Rtt109 Vps75, DYRK1A inh)
Cc1ccc2nc(-c3ccc(NC(=O)CNC4CC4)cc3)sc2c1	SMARCA2 act 11 (no result: esBAF inh) | SMARCA2 act conf 8.5 | GAL4-VP16 Luc 10
